Bioassay records deposited in PubChem by Broad Institute.
A selection follows.
aSyn UTR act = Activators working through SNCA 5'UTR binding (MLPCN) | alpha-synuclein 5'UTR reporter, activators screen | activity score, % (tested at 7.5 µM), hits read low | actives 7.1% (n = 300,000); in the data active = activity score below about -60%
Starred values were filed as active, the others as inactive.

SMILES	aSyn UTR act
CCC(=O)Nc1nc2ccc3sc(C)nc3c2s1	-86*
O=c1c2ccccc2nc(N/N=C/c2c(O)ccc3ccccc23)n1O	82
Cc1ccc(-n2nnnc2Sc2ccc(S(=O)(=O)NCCN(C)C)cc2[N+](=O)[O-])cc1	-93*
CSc1nsc(SCC(=O)Nc2ccc(OC(C)=O)cc2)n1	-124*
COc1cc(/C=C/C(=O)NC(=O)c2ccccc2O)ccc1O	-161*
Cc1c(C(=O)N2CCc3ccccc32)oc2ccccc12	-126*
Cc1ccccc1NC(=O)COc1ccc2c(c1)OC(C)(C)CC2=O	-88*
O=C(Nc1ccc2cn[nH]c2c1)c1ccc(Cl)c(S(=O)(=O)N2CCOCC2)c1	-200*
COc1ccc(Cn2c(SCc3cc(C)ccc3C)nc3cc(OC)c(OC)cc3c2=N)cc1	55
Cc1nc2ccc(N=NC3=C(O)CC(C)(C)CC3=O)cc2s1	-77*
CCCc1ccc(-c2cc(NC(=O)CSc3nnc(N)s3)n(-c3ccccc3)n2)cc1	-146*
CCC(=O)n1nc(-c2ccc(OC)cc2)nc1SC	-92*
COc1ccc2c(C)nc(Nc3nc(C)c(C)c(=O)[nH]3)nc2c1	103
COc1ccc(-c2nc3ccccn3c2C=O)cc1	-110*
COc1ccc(-c2nc3c(n2O)CCc2c-3no[n+]2[O-])cc1	-131*
O=C1SC(SC(=Nc2ccccc2)Nc2ccccc2)C(=O)N1c1ccccc1 (stereo unspecified)	-132*
COc1ccccc1C(=O)NC(=S)N1CCCc2ccccc21	-167*
CCCc1nn(C)c(C(=O)Nc2ccc(CC)cc2)c1Cl	-74*
O=C(COc1ccccc1C(=O)c1cnn(-c2ccccc2)c1)Nc1ccccc1	-73*
O=C(O)CCCc1ccc2c(c1)CCc1ccccc1-2	109
CCOc1ccccc1NC(=O)c1ccc2ccccc2c1	-81*
CCCN(C(=O)c1ccco1)c1nnc(-c2cccc(C)c2)s1	-143*
Fc1ccc2nc(N3CCOCC3)sc2c1	-131*
COc1ccccc1Nc1nc2c(s1)CCC2	-68*
O=C(N/N=C/c1cc([N+](=O)[O-])ccc1O)c1cc(-c2ccccc2)nc2ccccc12	81
SMILES	aSyn UTR act
COc1cccc(/C=N/Nc2ccc(Cl)nn2)c1OC	-155*
Cc1cc(C)c2sc(NC(=O)c3ccc([N+](=O)[O-])o3)nc2c1	-110*
Cc1ccc(NC(=O)c2ccc(CSc3ccccn3)cc2)cc1	-93*
Cc1ccc(-c2nnc(-c3cccc(Br)c3)o2)cc1	-159*
COc1ccc(OC)c(C(=O)/C=C/c2ccccc2C(F)(F)F)c1	-198*
COc1ccc2c(c1)CC/C(=C\c1ccc(C)o1)C2=O	-170*
Cc1nc2sc(-c3ccccc3)cc2c(=O)n1N	75
O=C(COC(=O)c1ccccn1)Nc1nc(-c2ccccc2)cs1	-80*
Cc1ccc(NC(=O)Nc2cccs2)cc1	-130*
Cc1ccnc(Nc2nc(-c3ccc(O)c(O)c3)cs2)c1	-148*
Cc1ccc(OCC(=O)O/N=C(\N)c2ccccn2)cc1C	-99*
CC1Cc2ccccc2N1C(=O)/C=C/c1cccc(F)c1 (stereo unspecified)	-170*
O=c1c(/C=C(\O)c2ccccc2)nc2ccccc2n1-c1ccccc1	-127*
COc1ccc(Cc2nc3ccc(C(=O)N4CCOCC4)cc3o2)cc1	-125*
Fc1ccccc1Nc1n[nH]c(=S)s1	-64*
COc1cc(C(=O)Nc2ccccc2C(=O)Nc2ccccn2)cc(OC)c1OC	-67*
CN(c1ccc(C(=O)Nc2ccccn2)cc1)S(=O)(=O)c1ccccc1	-133*
O=C(/C=C/Nc1ccccc1)c1ccc(Oc2ncccn2)cc1	-244*
Cc1ccc(NC(=O)C2CC2c2ccccc2)c([N+](=O)[O-])c1 (stereo unspecified)	-88*
CC(=O)c1ccc(NC(=O)CN(c2c(C)cccc2C)S(C)(=O)=O)cc1	-131*
COc1ccc(/C=C/C(=O)C(C(N)=O)=C2SCCS2)cc1	-109*
COc1ccc(C(=O)C(CN2CCCC2)c2ccccc2)cc1 (stereo unspecified)	-112*
COc1ccc2c(c1)Cc1sc(NC(C)=O)nc1-2	-169*
CCCCNc1ncnc2c1cnn2-c1ccc(Cl)cc1	-137*
Nn1c(SCC(=O)NC(=O)Nc2ccc3c(c2)OCCO3)nnc1C1CC1	-96*
SMILES	aSyn UTR act
O=C(CC1=NCCNC(c2ccccc2)C1)c1ccccc1O (stereo unspecified)	-145*
N/C(Cc1cccs1)=N\OC(=O)COc1ccc(Br)cc1Cl	-163*
CCOC(=O)C1CCCN(C(=O)c2cc(COc3ccc(C)nc3)on2)C1 (stereo unspecified)	-86*
CNC[C@H](Cc1ccccc1)NC[C@@H](Cc1cccc2ccccc12)NCCc1ccc(C)cc1	123
Cc1cc2nc(N3CCN(C(=O)c4ccco4)CC3)sc2cc1C	-129*
Cc1ccc(C(=O)Nc2ccc3c(c2)CCC3)cc1S(=O)(=O)N1CCOCC1	-108*
O=C(NCc1ccco1)C(=O)c1c[nH]c2ccccc12	-79*
COc1ccc(OC)c(-c2csc(NC(=O)c3ccc(F)cc3)n2)c1	-202*
O=C(Nc1ccc2oc(=O)ccc2c1)c1ccc2ccccc2c1	-67*
COc1ccc(NC(=O)CSc2ccccn2)c([N+](=O)[O-])c1	-72*
COc1ccc(N=c2oc3ccccc3cc2C(=O)Nc2ccccn2)cc1OC	-107*
Cc1ccc2[nH]c(-c3cccc(N)c3)cc2c1	-209*
COc1ccc(-n2ncc3c(NCc4ccco4)ncnc32)cc1	-162*
Clc1ccccc1N1CCN(Cc2c[nH]c3ccccc23)CC1	64
O=[N+]([O-])c1ccc(-c2csc(N3CCCCCC3)n2)cc1	-78*
COc1cc(/C=N/Nc2nc3ccccc3[nH]2)cc(OC)c1O	-100*
O=C(COc1ccccc1)N1CCc2ccccc21	-167*
CCOC(=O)/C(=C/c1ccccc1)NC(=O)c1ccco1	-65*
O=C(Nc1nc2cc3c(cc2s1)OCCO3)c1ccco1	66
Cc1oc(-c2ccc(-c3ccccc3)cc2)nc1CN(C)C1CCOC1 (stereo unspecified)	-113*
Cc1ccc2c(Cl)c(C(=O)NCCc3ccccc3)sc2c1	-166*
CCN(CC)CCCNc1oc(/C=C/c2ccccc2)nc1C#N	-64*
O=C(N/N=C/c1ccccc1)c1[nH]ncc1Br	-118*
Cn1c(O)c(/C=N/NC(=O)c2cc3ccccc3cc2O)c2ccccc21	-84*
Cc1cccc2c1Sc1ccc(Cl)cc1CC2N1CCNCC1 (stereo unspecified)	104
SMILES	aSyn UTR act
Cc1cc(C)n(-c2nc(NCC(C)O)c3c4c(sc3n2)CCCC4)n1 (stereo unspecified)	-62*
c1ccc(-c2csc(Nc3cccnc3)n2)cc1	-164*
COc1ccc(C(=O)Nc2ccnc(-c3cccnc3)n2)cc1	-166*
CC(Oc1ccc2c(c1)c1ccnc3c4ccccc4c(=O)n2c13)C(=O)NCCN1CCOCC1 (stereo unspecified)	-76*
Cc1ccc2nc(-c3cccc(NC(=O)c4ccc5c(c4)OCCO5)c3)oc2c1	-87*
Cc1ccc(Nc2cc(C)c3ccc(O)cc3n2)cc1C	-94*
CCOC(=O)Cn1cncc1-c1ccc([N+](=O)[O-])cc1	-119*
CCOc1ccc(N=NC2C(=O)N(C(N)=S)N=C2C)cc1 (stereo unspecified)	-142*
Cc1ccc(-n2nc3ccc(NC(=O)c4cccc([N+](=O)[O-])c4C)cc3n2)cc1	-66*
CCN(CC)c1ccc(/C=C/c2cccc[n+]2C)c(OC)c1	59
O=C(Cc1ccc(S(=O)(=O)N2CCOCC2)s1)Nc1ccc(N2CCOCC2)cc1	-99*
Cc1cc(C)nc(Nc2n[nH]c(-c3ccc(N)cc3)n2)n1	-140*
